This passage reports growth results from PubChem BioAssay (NCI).

Compounds without any hit were thinned out: in the full panel of roughly 83,000, 20% have a hit.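 Step 1: grow cells in 96-well plates. Step 2: add test compound at a single concentration. Step 3: incubate 48 h. Step 4: record percent growth.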 A number with no mark means an inactive call. Activity calls are given as the source filed them.

The test has as its system HCT-116 colon. The test can be described thus: NCI-60 one-dose screen, 48 h (100 = growth as untreated, 0 = no growth, -100 = all killed). To be noted: 10 µM unless noted. The method, then: Growth inhibition of the HCT-116 human tumor cell line is measured as a screen for anti-cancer activity. Cells are grown in 96 well plates and exposed to the test compound for 48 hours. Compounds are tested at a single concentration, which is 10^-5 M for most compounds. The reported endpoint is percent growth (GI% or GIPRCNT), where numbers from 0 - 100% represent growth inhibition, and numbers from -100% - 0 represent cell death. For example, a value of 40 represents 60% growth inhibition. A value of 0 means no net growth occurred over the course of the experiment. A value of -40 indicates 40% of cells at the beginning of the experiment died by the end of the experiment. A value of -100 means all cells are dead at the end of the experiment.
NCI-60 Human Tumor Cell Lines Screen was performed using the standard one-dose NCI protocol, which is described in more detail at https://dtp.cancer.gov/discovery_development/nci-60/default.htm.
Compounds with GIPRCNT values below 10 were considered active. Activity score was based on GIPRCNT using the following formula: […]
Score is 0 for GIPRCNT values of 100 or above, 50 for GIPRCNT values of 0, and 100 for GIPRCNT values of -100.
Consider `CCCCCCCC(=O)SCC/C=C/[C@@H]1CC(=O)NCc2cccc(n2)C2=N[C@@](C)(CS2)C(=O)N[C@@H](C(C)C)C(=O)N1`, for which the growth is 2.91% (active).

Regarding `COc1cccc(NC(=O)Nc2ccc(Nc3ncnc4sc5c(c34)CCN(C(=O)CCl)C5)cc2)c1`, the growth is 93.5%.

Turning to `COC(=O)c1[nH]cnc1/N=N/N(C)CCO`, the growth was 93.5%.

For the compound `Nc1ncnc2c1ccn2-c1cccc(NC(=O)c2ccc(N3CCOCC3)c(C(F)(F)F)c2)c1`, the growth was 24.9%.

In the case of `CC(=O)C1=C(C)NC(SCc2nnc(-c3ccc(C)cc3)o2)=NC1c1ccc(F)cc1` (stereo not given), the growth was 93.6%.

On to `C=CC[n+]1c(/C=C/C=C2\N(C)c3ccccc3C2(C)C)sc2ccc(OC)cc21`, for which the growth is 11.6%.

As for `Cc1sc2c(c1C)c(=O)nc1c(-c3nc4ccccc4s3)n[nH]n12`, the growth is 90%.

For the compound `CCOC(=O)Sc1ncnc2nc[nH]c12`, the growth is 31.2%.

As to `COc1ccc(-c2cc3c(C)nc(N)nc3n(C3CCC(OCCO)CC3)c2=O)cn1` (stereo not given), the growth is 7.89% (active).

In the case of `Nc1nc(N)c2nc(-c3cccc(O)c3)c(-c3cccc(O)c3)nc2n1`, the growth is 77.9%.

As to `COc1cc(NCCCN)c2ncccc2c1`, the growth was 60.4%.

`Cc1ccc(-c2nc3ccc(Cl)cn3c2NC2CCCCC2)o1`: the growth was 56.1%.

As for `Cc1nc(N)sc1-c1ccnc(Nc2ccc(N3CCOCC3)cc2)n1`, the growth is 26.2%.

With `COC(=O)CCCNc1c(-c2c(O)c(O)cc3c(O)c(-c4c(C)cc5c(-c6nc7ccccn7c6NCCCC(=O)OC)c(O)c(O)cc5c4O)c(C)cc23)nc2ccccn12`, the growth is 7.23% (active).

On to `O=C1C=CC2(NN=C(c3ccccc3)N2c2cccc(Cl)c2)c2cccc(O)c21` (stereo not given), for which the growth is 54.8%.

With `CCN(CC)CCNc1ccc(N=Nc2cnc3ccccc3c2)c2ccccc12`, the growth was -94.8% (active).

Consider `CC/C(=C(\c1ccc(OCCN2CCCCCCC2)cc1)c1ccc(OC(=O)C2CCCCC2)cc1)c1ccc(Cl)cc1`, for which the growth was 87.3%.

`COc1ccc2c(c1)cn1c3ccc(O)cc3nc(N)c21`: the growth is 18%.

Take `CCN1CCN(c2cc(C)nc(N(CCCNc3ccnc4cc(Cl)ccc34)Cc3cccs3)n2)CC1`: the growth is 10.8%.

For the compound `CCN(CCCOc1ccc2c(Nc3cc(CC(=O)Nc4cccc(F)c4)[nH]n3)ncnc2c1)CCOP(=O)(O)O`, the growth is 47.5%.

Turning to `C=CCN1C(=O)c2cccc3c(-c4ccc5c(c4)ncn5C4CCCCC4)ccc(c23)C1=O`, the growth is 32%.

Take `CO[C@@H](C)Cn1c(=O)n(C)c2cnc3ccc(-c4cncc(C(C)(C)O)c4)cc3c21`: the growth was 3.72% (active).

Consider `CO[C@H]1C[C@@H]2CC[C@@H](C)[C@@](O)(O2)C(=O)C(=O)N2CCCC[C@H]2C(=O)O[C@H]([C@H](C)C[C@@H]2CC[C@@H](OCCO)[C@H](OC)C2)CC(=O)[C@H](C)/C=C(\C)[C@@H](O)[C@H](OC)C(=O)[C@H](C)C[C@H](C)\C=C/C=C/C=C/1C`, for which the growth is 64.3%.

Take `Cn1nccc1Nc1nccc(-c2ccn([C@H](CO)c3ccc(Cl)c(F)c3)c(=O)c2)n1`: the growth was 52.5%.

Turning to `COc1cc(-c2nc(C(=O)Nc3ccc(C)cc3)nn2-c2ccc(F)c(F)c2)cc(OC)c1OC`, the growth was 95.7%.

With `NC(=O)Nc1cc(-c2cccc(F)c2)sc1C(=O)N[C@H]1CCCNC1`, the growth was -9.03% (active).

In the case of `O=C(CNc1nnc(-c2ccc(Cl)cc2)o1)Nc1ccc(-c2nc3ccccc3s2)cc1`, the growth was 89.8%.

For `O=C(c1ccc(/C=C/c2n[nH]c3ccccc23)cc1)N1CCNCC1`, the growth was 17.7%.

In the case of `COc1ccc(-c2nc(N)ncc2Oc2ccccc2OC)c(O)c1`, the growth was 15.9%.

Take `C/C(=N\NC(=O)Cn1c(-c2ccc(S(C)(=O)=O)cc2)nc2ccccc21)c1ccc(Cl)cc1`: the growth was 83.1%.

For the compound `CCN(CC)Cc1cc(Nc2cc(C(F)(F)F)c(C#N)c3nc4ccccc4n23)ccc1O`, the growth was 4.67% (active).

With `CC[C@H](Nc1ncnc2nc[nH]c12)c1nc2cccc(F)c2c(=O)n1-c1ccccc1`, the growth was 65.5%.

For `Cc1ccc(C(=O)Nc2ccc(CN3CCN(C)CC3)c(C(F)(F)F)c2)cc1C#Cc1cnc2cccnn12`, the growth was -85.3% (active).

Regarding `C[C@@H](NC(=O)c1ncnc(N)c1Cl)c1ncc(C(=O)Nc2cc(C(F)(F)F)c(Cl)cn2)s1`, the growth is 25.3%.

With `Cn1c(Nc2ccc(C(F)(F)F)cc2)nc2cc(Oc3ccnc(-c4ncc(C(F)(F)F)[nH]4)c3)ccc21`, the growth was 32.9%.

With `CC(C)(C)c1ccc(Cn2cc(CSc3nc4ccccc4s3)nn2)cc1`, the growth is 121%.

For `CN(C)C[C@@H]1CCn2cc(c3ccccc32)C2=C(C(=O)NC2=O)c2cn(c3ccccc23)CCO1`, the growth was -69.4% (active).

For the compound `NC[C@@](O)(c1ccc(Cl)cc1)c1ccc(-c2cn[nH]c2)cc1`, the growth was 0.471% (active).

For `Cc1cc2c(-c3nc4ccccn4c3Nc3cccc4ccccc34)c(O)c(O)cc2c(O)c1-c1c(C)cc2c(-c3nc4ccccn4c3Nc3cccc4ccccc34)c(O)c(O)cc2c1O`, the growth was -5.99% (active).

Turning to `CCc1cc2c(c3ccc(C(=O)CBr)cc13)CCCC2`, the growth is 102%.
